From PubChem BioAssay
Many of the other results were omitted from the sample, so hits are more common in it than they were.
D1 allo mod: allosterically modulates the human D1 dopamine receptor; HEK293 D1, CRE-luciferase, dopamine EC30 potentiation; actives deviate in either direction; actives 5.9% (n = 58,000); B-score at 10 µM; P21728; AID 641;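 active means luminescence count or its row- and column-corrected plate score outside the 99.7% band of the plate's sample wells, on either side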
Target sequence (P21728 whole entry, looked up): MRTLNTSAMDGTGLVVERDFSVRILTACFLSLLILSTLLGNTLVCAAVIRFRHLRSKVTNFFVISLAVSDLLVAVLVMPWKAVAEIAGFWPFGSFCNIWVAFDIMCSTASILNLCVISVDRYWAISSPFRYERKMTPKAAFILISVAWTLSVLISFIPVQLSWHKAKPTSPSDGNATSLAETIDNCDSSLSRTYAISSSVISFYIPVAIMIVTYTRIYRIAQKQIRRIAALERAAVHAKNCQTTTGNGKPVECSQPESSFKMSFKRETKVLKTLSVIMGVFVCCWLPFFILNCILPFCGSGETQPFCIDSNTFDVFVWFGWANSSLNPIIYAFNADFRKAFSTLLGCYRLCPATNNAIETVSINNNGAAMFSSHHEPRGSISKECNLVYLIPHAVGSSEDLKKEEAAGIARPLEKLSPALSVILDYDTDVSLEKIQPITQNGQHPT
PKA kinase inh: inhibitors of human protein kinase A; AID 524; PKA Kemptide phosphorylation, Kinase-Glo ATP luminescence; actives 0.1% (n = 65,000); P17612; inhibition, % at 6 µM;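 active means inhibition above the screen-wide mean inhibition plus 3 SD, cut at about 21% in these data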
ROCK2 inh: ROCK2 (human) kinase inhibition; O75116; purified ROCK2, Kinase-Glo ATP depletion luminescence; inhibition, % at 6 µM; actives 0.35% (n = 60,000); AID 604;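 active means inhibition above the screen-wide mean inhibition plus 3 SD, cut at about 18% in these data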
DAT uptake mod: human DAT dopamine uptake with cocaine, either direction; Q01959; LLC-PK1 hDAT cells, [14C]-dopamine uptake with cocaine IC80; actives deviate in either direction; B-score at 10 µM; actives 1.3% (n = 110,000);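 active means Z score or B-score, a plate-position-corrected score, falls beyond the plate's 99.7% confidence bounds, in either direction; inactive means both scores lie inside the 99.7% bounds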
D1 PAM confirm: D1 receptor (human) allosteric modulation, confirmed; shares compounds with D1 allo mod; HEK293 D1 CRE-luciferase, dopamine EC30 potentiation; stronger effect = higher value; luminescence at 10 µM; actives 88% (n = 2,200); AID 642;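 active means luminescence in either of two replicates above the same-plate mean plus 3 SD of the low-dose dopamine control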
D1 no dopamine: D1 (human) signaling in absence of dopamine. shares compounds with D1 allo mod. HEK293 D1 CRE-luciferase, luminescence, no dopamine; stronger effect = higher value. luminescence at 10 µM. actives 0.8% (n = 1,900). AID 646; in the data active means luminescence above about 3900
Isoprot counter: alters isoproterenol CRE-luciferase response in HEK293 cells. shares compounds with D1 allo mod. HEK293 D1 CRE-luciferase, isoproterenol EC30 counter-screen. calls only at 10 µM. actives 63% (n = 2,200);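 active means luminescence in either replicate above plate mean of wells with a partly effective reference agonist dose plus 3 SD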;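 further: isoproterenol raises cAMP through native beta-adrenoceptor Gs so signal bypasses D1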
Numbers stand for hits; . = inactive; / = no result shown; + = active, no number.

SMILES | D1 allo mod | PKA kinase inh | ROCK2 inh | DAT uptake mod | D1 PAM confirm | D1 no dopamine | Isoprot counter
CCCCNC(=O)c1cc(-c2ccc(OC)c(OC)c2)on1 | 3.4 | . | . | . | 9084 | . | .
CCOC(=O)C1=C(N)n2c(s/c(=C\c3cccs3)c2=O)=C(C(=O)OCC)C1c1cccs1 (stereo not given) | 4.6 | . | . | . | 10396 | . | +
CSc1ccc(C2C(C#N)=C(N)N(c3ccccc3)C3=C2C(=O)CCC3)cc1 (stereo not given) | 2.58 | . | / | . | 10676 | . | .
CCOc1ccc(C(=O)Nc2nncs2)cc1OCC | 10 | . | . | . | 18420 | . | +
CCN(CC)S(=O)(=O)c1ccc(NCc2ccccc2)nc1 | . | . | . | . | / | / | /
CCOC(=O)c1sc(C)c2c1NC(C)(c1cccs1)NC2=O (stereo not given) | . | . | . | . | / | / | /
Cc1ccc(Nc2nc(N)nc(CN3CCN(C(=O)c4ccco4)CC3)n2)cc1Cl | 5.4 | . | . | . | 12072 | . | +
CCN(CC(=O)NC1CCCC1)S(=O)(=O)c1ccc(C)cc1 | . | . | . | . | / | / | /
CC(=O)c1ccc(NS(=O)(=O)c2cccc(C)c2)cc1 | . | . | / | . | / | / | /
CCCCc1nc2n[nH]c(N)c2c2c1CCC2 | 7.9 | . | . | . | 22688 | . | +
O=C(Nc1ccccc1Cl)N1CCN(c2ccc3nnc(-c4ccc(F)cc4)n3n2)CC1 | . | . | . | / | / | / | /
C=CCn1c(Cc2cccs2)nnc1SC/C=C/c1ccccc1 | / | / | / | . | / | / | /
CCC(=O)N1CCc2cc(S(=O)(=O)N3CCN(C(=O)c4ccco4)CC3)ccc21 | . | . | / | . | / | / | /
CCN1C(=O)c2cccc3c(S(=O)(=O)Nc4ccccc4)ccc1c23 | / | / | / | . | / | / | /
Cc1nc2ccccc2c(=O)n1CCN1CCOCC1 | / | / | / | . | / | / | /
COc1cc(F)c(C(=O)NC(C)(C)CO)cc1OC | / | / | / | . | / | / | /
COC(=O)c1ccccc1NC(=O)c1ccc2c(c1)OCCO2 | 3.9 | . | . | . | 11420 | . | .
O=C(Nc1ccccn1)c1cc2ccccc2o1 | / | / | / | . | / | / | /
Cc1ccc(NC2c3ncccc3C(=O)N2C2CCCCC2)cc1 (stereo not given) | 11.2 | . | . | . | 13584 | / | +
COc1ccc(Nc2nc(N)nc(CN3CCc4ccccc4C3)n2)cc1 | . | . | . | . | / | / | /
COc1ccc(-c2cc(C(=O)NCc3ccccc3)no2)cc1OC | 4.6 | . | . | . | 10196 | / | +
COc1ccc(C(C#N)C2(C)OCCO2)cc1OC (stereo not given) | 10 | . | . | . | 10756 | / | +
CCOC(=O)C(NCCCO)c1ccccc1 (stereo not given) | 2.8 | . | . | . | . | . | .
CCOC(=O)c1c(-c2ccccc2)oc2ccc(O)c(CN3CCOCC3)c12 | . | . | . | . | / | / | /
CCC(C)n1cnc2c(c1=O)c1nc3ccccc3nc1n2Cc1ccc2c(c1)OCO2 (stereo not given) | 9.8 | . | . | 4.1 | 14800 | . | +
SMILES | D1 allo mod | PKA kinase inh | ROCK2 inh | DAT uptake mod | D1 PAM confirm | D1 no dopamine | Isoprot counter
N#CCCn1c2ccccc2c2nc3ccccc3nc21 | 14 | . | . | . | 19256 | . | +
O=C(C1CCC1)N1CCc2cc(S(=O)(=O)N3CCCCC3)ccc21 | . | . | . | . | / | / | /
c1cc(-c2cc3cc(N4CCOCC4)ccc3o2)cs1 | / | / | / | . | / | / | /
O=C(Cc1ccccc1)N1CCCC(c2nc(-c3ccc(S(=O)(=O)N4CCCC4)cc3)no2)C1 (stereo not given) | / | / | / | . | / | / | /
CCOC(=O)c1[nH]c2ccccc2c1NC(=O)c1nonc1C | 5.8 | . | / | . | 11368 | . | +
COC(=O)c1ccc(OCC(=O)Nc2nn(-c3ccccc3)nc2C(N)=O)cc1 | . | . | . | . | / | / | /
Cn1c(=O)[nH]c(=O)c2c1nc(N1CCCCC1)n2CCCSc1nc2ccccc2s1 | 5.7 | . | . | . | 16664 | . | +
CCOC(=O)c1c(NC(=O)CC2SC(=NC)N(C)C2=O)sc(C)c1C (stereo not given) | / | / | / | . | / | / | /
CNc1nc(C)nc(-c2ccccc2O)n1 | 9.1 | . | . | / | 23276 | . | +
CC1(C)Oc2ccc(C#N)cc2[C@@H](N2CCCC2=O)[C@@H]1O | / | / | / | . | / | / | /
COc1ccc(CNC(=O)c2cnn3c(C(F)F)cc(C)nc23)cc1OC | 3.9 | . | . | . | 8268 | . | +
CCOc1ccc(Nc2oc(-c3ccco3)nc2C#N)cc1 | 4.02 | . | . | . | 19668 | . | +
CC1(C(=O)N2CC3(CC(c4cccc(NC(=O)CC(c5ccccc5)c5ccccc5)c4)=NO3)C[C@@H]2C(N)=O)CC1 (stereo not given in full) | / | / | / | . | / | / | /
COc1ccccc1-c1cc(C2CC2)nc(N)c1C#N | 9.4 | . | . | . | 11344 | . | +
Cn1c(=O)cc(N)n(Cc2ccccc2)c1=O | / | / | / | . | / | / | /
Cc1nnc(SCCn2c(N3CCCC(C)C3)nc3c2c(=O)[nH]c(=O)n3C)s1 (stereo not given) | 4.1 | . | . | . | 9916 | . | .
COC(=O)c1ccc(N(C(=O)c2ccco2)C(C(=O)NC2CCCC2)c2ccco2)cc1 (stereo not given) | / | / | / | . | / | / | /
Fc1ccc(-c2nnc3ccc(N4CCCC4)nn23)cc1 | 8.3 | . | . | . | 11900 | . | +
CCOC(=O)c1cc(CN2CCOCC2)oc1-c1ccccc1 | 3.96 | . | . | . | 12300 | . | +
Cc1cc(Cl)cc(Br)c1OCCCN1C(=O)NC(C)(C)C1=O | / | / | / | . | / | / | /
CCCCCCNc1nc(NCc2ccco2)nc(OCC)n1 | / | / | / | . | / | / | /
CCCCOC(=O)Nc1ccc(C)c(Cl)c1 | / | / | / | . | / | / | /
Cc1nn(-c2ccccc2)c(C)c1C(=O)OCC(=O)N1c2ccccc2NC(=O)C1(C)C | / | / | / | . | / | / | /
CCOC(=O)Nc1ccc2c(c1)N(C(=O)N(CC)CC)c1ccccc1CC2 | . | / | / | / | / | / | /
COc1ccc(S(=O)(=O)N(C)c2ccc(C(=O)N3CCOCC3)cc2)cc1OC | 15 | . | . | . | 16652 | . | .
SMILES | D1 allo mod | PKA kinase inh | ROCK2 inh | DAT uptake mod | D1 PAM confirm | D1 no dopamine | Isoprot counter
O=C1CC(c2cccs2)c2cc3c(cc2N1)OCCO3 (stereo not given) | 7 | . | . | . | 10536 | . | .
COC(=O)c1ccc(CS(=O)(=O)c2ccccc2C)o1 | 4.6 | . | . | . | . | . | .
Nc1nc(NCc2ccccc2)nc(-c2ccccc2)n1 | 21 | . | . | . | 23340 | / | +
COc1ccccc1N1CCN(c2nc(N)c(C#N)c(CC#N)c2C#N)CC1 | / | . | / | . | / | / | /
NC(=O)NC(=O)Nc1ccccc1Cl | 2.8 | . | . | . | 7220 | . | .
CCc1nc(Sc2nc(C)cc(C)n2)c2oc3ccccc3c2n1 | . | . | . | . | / | / | /
CCO[C@H]1OC(C(=O)NC2CC2)=C[C@@H](c2coc3ccccc3c2=O)[C@@H]1CCCO | / | / | / | . | / | / | /
